Compounds without any hit were thinned out: in the full panel of roughly 83,000, 20% have a hit.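 Note: values are percent growth. 100 is the growth of untreated cells, values between 100 and 0 indicate rising inhibition; between -100 and 0 indicates cell death.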 Values without a mark were called inactive. The source made the active and inactive calls. The calls were made as follows: active = growth percent below 10; inactive = the rest.
How the values were obtained:
Assay in all cases: NCI-60 one-dose screen, 48 h (100 = growth as untreated, 0 = no growth, -100 = all killed)
Details in all cases: 10 µM unless noted
SK-MEL-2 melanoma = system: SK-MEL-2 melanoma
EKVX NSCLC = system: EKVX NSCLC
SN12C renal = system: SN12C renal
UO-31 renal = system: UO-31 renal
TK-10 renal = system: TK-10 renal
ACHN renal = system: ACHN renal
CAKI-1 renal = system: CAKI-1 renal
A498 renal = system: A498 renal
CCRF-CEM leukemia = system: CCRF-CEM leukemia
MOLT-4 leukemia = system: MOLT-4 leukemia
SR leukemia = system: SR leukemia
RPMI-8226 leukemia = system: RPMI-8226 leukemia
OVCAR-8 ovarian = system: OVCAR-8 ovarian
OVCAR-5 ovarian = system: OVCAR-5 ovarian
OVCAR-4 ovarian = system: OVCAR-4 ovarian
SK-OV-3 ovarian = system: SK-OV-3 ovarian
OVCAR-3 ovarian = system: OVCAR-3 ovarian
HS 578T breast = system: HS 578T breast
NCI/ADR-RES ovarian = system: NCI/ADR-RES ovarian
IGROV1 ovarian = system: IGROV1 ovarian

Row | SMILES | growth (SK-MEL-2 melanoma) | growth (EKVX NSCLC) | growth (SN12C renal) | growth (UO-31 renal) | growth (TK-10 renal) | growth (ACHN renal) | growth (CAKI-1 renal) | growth (A498 renal) | growth (CCRF-CEM leukemia) | growth (MOLT-4 leukemia) | growth (SR leukemia) | growth (RPMI-8226 leukemia) | growth (OVCAR-8 ovarian) | growth (OVCAR-5 ovarian) | growth (OVCAR-4 ovarian) | growth (SK-OV-3 ovarian) | growth (OVCAR-3 ovarian) | growth (HS 578T breast) | growth (NCI/ADR-RES ovarian) | growth (IGROV1 ovarian)
1 | CCCCc1ccc(Nc2nnc(SCC(=O)NC(=O)NCC)s2)cc1 | 90.8% | 110% | 97% | 84.4% | 107% | 101% | 115% | 96.6% | 78.8% | 100% | 9.38% (active) | 85% | 74.1% | 96.8% | 104% | 195% | 104% | 60.6% | 103% | –
2 | NC(=O)c1ccc[n+](CC(=O)N2CCN(c3cc4c(cc3F)c(=O)c(C(=O)O)cn4C3CC3)CC2)c1 | 95.9% | 106% | 58% | 74.3% | 116% | 84.5% | 96.9% | 101% | -25.2% (active) | 26.6% | 32.2% | 74.3% | 92.8% | 114% | 74.8% | – | 69.4% | 91.1% | 99.8% | 99.4%
3 | Cc1[nH]n(C(=O)c2ccncc2)c(=O)c1N=Nc1ccc(F)c(Cl)c1 | 114% | 87.8% | 102% | 86.7% | 134% | 110% | 63.4% | 102% | 19.7% | 11.6% | 76.1% | 87.6% | 103% | 114% | 112% | – | 98.3% | 89.1% | 95.6% | 95.3%
4 | Cn1c(COC(=O)NCCN2CCOCC2)nc2c(N3CCOCC3)nc(-c3ccccc3)nc21 | -59.8% (active) | -62.6% (active) | -81.2% (active) | -100% (active) | -78.8% (active) | -100% (active) | -94.8% (active) | 30.7% | -10.9% (active) | -16.2% (active) | -5.83% (active) | -26.2% (active) | 7.67% (active) | -86.6% (active) | -61.1% (active) | 77.7% | -86.5% (active) | -35% (active) | -12.7% (active) | -93.3% (active)
5 | CN1CCN(C(=O)[C@]2(C)CC[C@]3(C)CC[C@]4(C)C(=CC(=O)[C@@H]5[C@@]6(C)CCC(=O)NC(C)(C)[C@@H]6CC[C@]54C)[C@@H]3C2)CC1 | 100% | 93.9% | 90.4% | 71.8% | 105% | 108% | 95.8% | 102% | 93.2% | 85.6% | 77.6% | 99.7% | 99.8% | 110% | 92.1% | 91% | 101% | 88.1% | 96.6% | 99.9%
6 | COc1ccc2c(c1)OC1=C(C(=O)OC1)C2c1cc(OC)c(OC)c(OC)c1 (configuration not stated) | 27.3% | 50.7% | 47.7% | 51.5% | 67.4% | 48.8% | 55.6% | -1.39% (active) | 13.8% | 20.4% | 15.3% | 11.5% | 21.1% | 32.7% | 56.3% | 13% | -55.9% (active) | – | 1.95% (active) | 49%
7 | NC(=O)c1cccc(-c2ccccc2N2CCCCC2)c1 | 103% | 97.2% | 93.6% | 82.4% | 103% | 95.3% | 83% | 95.3% | 89.7% | 91.1% | 66.4% | 74.2% | 99.7% | 95.1% | 89.9% | 94.9% | 106% | 101% | 102% | 92.4%
8 | ClCC1(Cn2cnc3c(Cl)nc(Cl)nc32)COC1 | 90.7% | 100% | 95.6% | 88.7% | 85.2% | 94.9% | 49% | 89.6% | 71.5% | 87.7% | 86.1% | 87.7% | 105% | 99.5% | 93.3% | – | 84.4% | 50.9% | 106% | 90.8%
9 | CC1(C)CN(Cc2ccccc2)CCN1Cc1ccccc1 | 103% | 106% | 96.1% | 93.6% | 96.3% | 109% | 102% | 85.8% | 90.9% | 100% | 95.8% | 98% | 104% | 103% | – | 122% | 106% | 99.1% | 105% | 101%
10 | Fc1ccccc1CSc1ncnc2nc[nH]c12 | 86.6% | 113% | 101% | 94.9% | 142% | 107% | 103% | 112% | 117% | 92.3% | 105% | 95.1% | 80.5% | 110% | 113% | – | 118% | 111% | 114% | –
11 | CC(C)(C)OC(=O)N1C/C(=C\c2ccoc2)C(=O)/C(=C/c2ccoc2)C1 | 96.4% | 102% | 97.8% | 74.2% | 94.8% | 99.6% | 82.5% | 74.1% | 16.5% | 76.1% | -8.41% (active) | -23% (active) | 101% | 97% | 100% | – | 106% | 90.6% | 97.6% | 95.6%
12 | COc1ccc(-c2nn(Cc3ccccc3)c3c2-c2oncc2CC3)cc1OC | 125% | 67% | 85.8% | 75% | 84.1% | 90.9% | 81.8% | 57.4% | 98.3% | 67.2% | 63.2% | 98.5% | 89% | 103% | 86.8% | 137% | 113% | – | 82.6% | 124%
13 | Cn1c(COC(=O)NCCc2ccccn2)nc2c(N3CCOCC3)nc(Cl)nc21 | 26.7% | 14.9% | -41.5% (active) | -99.3% (active) | -72.2% (active) | -100% (active) | -78.9% (active) | 51.9% | -9.98% (active) | 0.583% (active) | 3.5% (active) | -22.7% (active) | 4.96% (active) | -65% (active) | – | 90.3% | -88% (active) | -25% (active) | 18.9% | -92.3% (active)
14 | CC(C)(C)CC(C)(C)Nc1c(-c2ccc3c(c2)OCO3)nc2cnccn12 | 95.6% | 80.3% | 92.8% | 63.1% | 98.3% | 86.5% | 69.6% | 75.6% | 89.1% | 69.4% | 73.1% | 69.7% | 95.1% | 91.2% | – | 92% | 92.5% | 88.5% | 87.7% | 72.1%
15 | CCCCCCCCCCCCC1CCC/C=C\CCC(=O)O1 (configuration not stated) | 96.2% | 97.1% | 105% | 90.4% | 97.7% | 107% | 111% | 117% | 76.4% | -8.63% (active) | 71.4% | 94% | 100% | 102% | 109% | 95.3% | 102% | 107% | 102% | 102%
16 | COc1ccc(-c2nc(SC(C)C)nc(NNC(N)=O)c2C#N)cc1 | 92.9% | 99.2% | 83.9% | 68.2% | 97.1% | 90.1% | 72.2% | 90.2% | 88.3% | 78.6% | 25.8% | 93.9% | 96.9% | 85.6% | 94.6% | – | 81% | 78.9% | 70.7% | 72.4%

From PubChem BioAssay (NCI)
